Screening data: PubChem, National Center for Advancing Translational Sciences (NCATS)
NS1 inh – influenza NS1 inhibition | Potency, µM (series often up to 46.1 µM), without a hit: at the top dose activity, positive = more growth | 270,000 tested, 0.4% active; also: potency is read from the fitted curve at half-maximal effect; actives are rising curves; nearly all actives have a fitted effect of over 50% in size
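Read-out: OD600 growth recovery of NS1-expressing budding yeast. Cells grown overnight at 30C in -URA glucose medium, washed, resuspended and diluted 1:100 in 2% galactose assay medium, pH 6.0. Same strain lacking NS1 served as positive control.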
Shiga inhibitor – inhibitors of Shiga toxin in Vero cells; Vero cells, Shiga toxin protein synthesis inhibition reporter; inhibition, % at 38.7 µM; 290,000 tested, 9.2% active; in the data active = inhibition mostly above about 28%, no sharp cut-off; inactive = mostly below about 43%; also: 0% is about no effect
Pf growth 48h – inhibits P. falciparum growth in the first generation, 48 h | P. falciparum luciferase growth in erythrocytes, 48 h | Potency, µM (doses to about 28.7 µM), for the others: at the highest dose activity change, negative = inhibition, actives largely listed as inhibitors | 310,000 tested, 5.9% active | AID 504832; active = well fitted inhibition curve with a large enough effect; inconclusive = small, poorly fitted or top-dose-only effect, or another doubt; inactive = no such curve, though single readings can be large or run the other way; also: potency is read from the fitted curve at half-maximal effect; % is scaled to controls: 0 for no effect and ±100 for the full control effect
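Here the parasites carry a stable luciferase gene and grow inside erythrocytes in Albumax-based RPMI medium with compound for one erythrocytic cycle. Activity is scored as loss of luminescent signal.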
CHX counter – counter-screen for Shiga toxin inhibitors: cycloheximide protein synthesis inhibition; cell reporter, cycloheximide protein synthesis inhibition counterscreen; max response, %; 300,000 tested, 12% active; in the data active = max response mostly above about 13%, no sharp cut-off; inactive = mostly below about 14%; also: read at 38.3 µM for the half of the compounds with a filed dose; 0% is about no effect
SARS PLpro yeast – SARS-CoV PLP inhibition in yeast. Potency, µM (titrated, usually from 32.9 µM), for inactives: top-dose activity, positive = growth rescue, actives largely listed as activators. 330,000 tested, 0.19% active. AID 485353. S. cerevisiae expressing SARS-CoV PLpro, growth rescue; also: potency is read from the fitted curve at half-maximal effect; 0% is about no effect; nearly all actives have a fitted effect of over 55% in size
Pf growth 96h – inhibits malaria parasite growth, 96 h. AID 504834. P. falciparum luciferase reporter growth, 96 h. Potency, µM (series often up to 28.7 µM), inactives show at the top dose activity change, negative = inhibition, usual class: inhibitors. 320,000 tested, 6.9% active; active = well fitted inhibition curve with a large enough effect; inconclusive = small, poorly fitted or top-dose-only effect, or another doubt; inactive = no such curve, though single readings can be large or run the other way; also: potency is read from the fitted curve at half-maximal effect; % is scaled to controls: 0 for no effect and ±100 for the full control effect
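Erythrocytes infected with luciferase-expressing P. falciparum were dispensed at 2% hematocrit and 0.05% parasitemia (final), then incubated with compounds 96 hours at 37 C in 5% CO2. Luminescence after detection reagent addition reported growth.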
NS1 inh valid – validation of influenza NS1 protein function inhibitors. activity change, negative = inhibition, % at 32.9 µM. shares compounds with NS1 inh. 1,400 tested, under 10 active. influenza NS1 function cell assay, 15-point titration; also: 0% is about no effect
PR8 titer – influenza NS1 inhibitors: inhibition of influenza A/PR/8/34 replication. 95 tested, 30% active. shares compounds with NS1 inh. virus titer (log TCID50), log10 TCID50 at 5 µM. MDCK infected influenza A/PR/8/34, virus titer TCID50; active compounds read low; call rule not given here
Starred values were filed as active, the others as inactive; u = inconclusive; x = no result given. In the library only some 21% were active in any assay of this set; here they are far more common. Unless noted, calls follow the shape of the full dose curve.

SMILES | NS1 inh | Shiga inhibitor | Pf growth 48h | CHX counter | SARS PLpro yeast | Pf growth 96h | NS1 inh valid | others
O=C(COC(=O)Cc1cccs1)NCc1ccc(F)cc1 | 18% | -3 | 4% | -1 | -3% | 1% | x
Cc1ccc2c(c1)C(c1ccccc1)N(C(=O)c1c(F)cccc1Cl)CC(=O)N2 (stereo not drawn) | 4% | -4 | u | -5 | 0% | 34% | x
CCCCCCCN1C/C=C\C(c2ccc(OC)cc2)N(Cc2ccc(F)cc2)C(=O)[C@H]1Cc1ccccc1 (stereo partly drawn) | u | -4 | u | -3 | 0% | u | -27
CC(=O)Nc1ccc(NC(=O)COC(=O)c2ccco2)cc1 | -2% | 13 | 2% | 11 | -3% | 11% | x
CN(Cc1ccccc1)C(=O)COC(=O)c1ccccc1NS(=O)(=O)c1cccc(N)c1 | 22µM* | 2 | u | 7 | -2% | -90% | 1
CCC(C)Sc1nnc(Cc2cc(=O)[nH]c(=O)[nH]2)n1-c1ccc(F)cc1 (stereo not drawn) | 8.9µM* | -2 | x | -1 | 4% | 3% | 2
CN(C)C(=O)C1CCC(=O)N1Cc1cccs1 (stereo not drawn) | 5% | 4 | 25% | 9 | 0% | 45% | x
Clc1ccc(CNCC2CCCO2)cc1 (stereo not drawn) | 12% | -8 | 52% | -3 | -2% | 18% | x
CC(NC(=O)c1ccnc(C(C)(C)C)c1)c1ccccc1 (stereo not drawn) | -10% | 2 | 2% | -6 | 0% | -6% | x
Cc1ccc(C)c2[nH]c(=O)c(C(c3nnnn3Cc3ccccc3)N3CCc4ccccc4C3)cc12 (stereo not drawn) | 10µM* | -30 | 10µM* | -6 | -2% | x | 12
Cc1ccc(-c2nnc(NCc3nc4ccccc4[nH]3)c3ccccc23)cc1S(=O)(=O)N(C)C | 5.6µM* | -11 | 13µM* | -2 | 1% | u | 10 | PR8 titer=7.5*
CC1CCN(Cc2nnnn2-c2cccc([N+](=O)[O-])c2)CC1 | 10% | -4 | u | 7 | 3% | u | x
Cc1cc(C)c2nc(NC(=O)c3cccc(S(=O)(=O)N4CCc5ccccc54)c3)sc2c1 | 18µM* | 7 | -8% | 7 | 2% | 31% | 18
COc1ccc(-c2csc(NC(=O)c3ccc(S(=O)(=O)N4CCc5ccccc5C4)cc3)n2)c(OC)c1 | 13µM* | -12 | -8% | -4 | -1% | u | -16
COc1cccc(C(=O)CSc2nnc(-c3cccs3)o2)c1 | 3% | 15 | -5% | -2 | -7% | 14% | x
CN(C)C(=O)Oc1ccc2oc(=O)cc(-c3cc4ccccc4o3)c2c1 | u | -13 | 14% | -2 | -8% | 6% | -4
CC(=O)c1cccc(NS(=O)(=O)c2ccc(N/C=C/C(=O)c3ccc(F)cc3)cc2)c1 | u | 110* | u | 46* | 4% | u | -20
COc1cc(NC(=O)c2ccc(=O)[nH]n2)cc(OC)c1OC | 3% | 3 | 9% | 1 | 2% | 32% | x
COc1ccc(NS(=O)(=O)c2ccc(N3CCCC3)c(NC(=S)Nc3ccc(SC(F)F)cc3)c2)cc1 | 8.9µM* | -4 | u | 8 | -26% | 13µM* | u
Cc1ccc(CNC(=O)c2ccc(COc3ccccc3)cc2)cc1 | 3% | 23 | -5% | -2 | 1% | -10% | x
O=C(C(=O)N1CCCC1)c1c(-c2ccccc2)[nH]c2ccccc12 | -3% | 8 | x | 1 | -2% | -6% | x
O=c1cc(O)cc(/C=C/c2ccc(O)c(O)c2)o1 | 6.3µM* | x | x | x | x | x | 38
O=C(C[C@H]1C[C@H](C(=O)N2CCCCC2)[C@@]2(CCc3ccccc3)c3[nH]c4ccc(Cl)cc4c3CCN2C1=O)NCc1ccco1 | x | x | x | x | 11% | x | x
COc1cccc(CN(C)C(=O)C2CCN(S(=O)(=O)c3cccs3)CC2)c1OC | x | x | u | x | 3% | u | x
CC1C(=O)N(c2ccc(S(=O)(=O)N(C)C)cc2)C1(/C=C/c1ccccc1)C(=O)NC1CCCC1 (stereo not drawn) | 8.9µM* | -5 | 9.3µM* | 3 | -8% | 51% | 18
SMILES | NS1 inh | Shiga inhibitor | Pf growth 48h | CHX counter | SARS PLpro yeast | Pf growth 96h | NS1 inh valid | others
O=C(CN1CCN(C(=O)C2COc3ccccc3O2)CC1)Nc1ccc(F)cc1 (stereo not drawn) | 3% | -9 | 17% | -2 | 1% | -21% | x
CS(=O)(=O)N1CCc2cc(-c3csc(NC(=O)Cc4ccccc4)n3)ccc21 | 10µM* | 28 | -4% | 7 | 10% | -5% | 4
CC(C)(Oc1ccc(CCNC(=O)c2ccc(-c3ccc(Cl)cc3)o2)cc1)C(=O)O | 6% | -8 | -18% | -1 | 2% | u | x
O=C(Nc1nc(-c2ccccc2)cs1)C1CCCN(S(=O)(=O)c2ccccc2)C1 (stereo not drawn) | 11µM* | 20 | x | 3 | 8% | u | 8
Fc1ccc(-c2csc(N3CCC(c4ccccc4)C3)n2)cc1 (stereo not drawn) | u | 94* | 99% | 76* | 1% | 192% | -25
CCOC(=O)C(Oc1ccc(=O)n(-c2ccccc2)n1)C(C)=O (stereo not drawn) | u | -15 | u | -1 | 2% | 6% | x
CC(=O)Nc1ccc(SCC(CC(C)C)N2CCN(CC(C)C)CCC2=O)cc1 (stereo not drawn) | x | -13 | x | -10 | x | x | x
O=c1cc(-c2ccc(O)c(-c3c(O)cc(O)c4c(=O)cc(-c5ccc(O)cc5)oc34)c2)oc2cc(O)cc(O)c12 | 10µM* | -13 | u | -5 | 4% | u | 26
COc1cccc(CC(=O)OCC(=O)NCC(=O)Nc2cccc(C)c2C)c1 | x | x | 1% | x | -5% | 19% | x
O=S(=O)(NC1CCCCCCC1)c1ccccc1 | -10% | -6 | 23% | 0 | 0% | u | x
CC(=O)N=c1n(C)c2ccccc2n1CCOc1ccccc1 | u | 7 | -1% | 1 | 23% | u | -6
Cc1cc(O)c(C(C)C)cc1CN1CCCCC1 | 0% | x | x | x | x | x | x
O=C(Nc1nc(-c2ccccc2)cs1)c1ccc(S(=O)(=O)N2CCc3ccccc32)cc1 | 5µM* | 10 | u | 2 | 15% | u | u
CCC(=O)C1CCCN(C(=O)c2ccc(OC3CCN(C(=O)CCOC)CC3)cc2)C1 (stereo not drawn) | 13% | 14 | 7% | -2 | 4% | 20% | x
